Source: PubChem (National Center for Advancing Translational Sciences (NCATS))
The list is not random: actives were taken first. Their share in the collection is about 1.9%.
USP2a block: qHTS Assay for Inhibitors of Ubiquitin-specific Protease USP2a Using CHOP2 as the Reporter. Ubiquitin carboxyl-terminal hydrolase 2 (Homo sapiens), O75604. actives 0.01% (n = 330,000). Potency, µM (highest dose often 38.3 µM), inactives show at the top dose activity change, negative = inhibition, actives largely listed as inhibitors. USP2 core, Ub-CHOP2 coupled fluorogenic reporter, 485/531;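 note: potency is the fitted concentration of half-maximal effect; plate controls were DMSO wells for no effect and full inhibition by NEM control for full effect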
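Cell-free coupled assay: 10nM USP2 core preincubated 30min RT with compound in Tris-HCl pH 8.0/CaCl2/CHAPS buffer, then 25nM Ub-CHOP2 and 25nM reporter substrate; fluorescence (Ex 485/Em 531) read after 60min RT, normalized to NEM inhibition, concentration-response curves fitted.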
Pin1 inh: qHTS Assay to Find Inhibitors of Pin1. Pin1 FP peptide displacement, HiFluor488, 10 min. Potency, µM (series often up to 115 µM), inactives show at the top dose activity, negative = inhibition, most hits filed as inhibitors. actives 0.009% (n = 390,000); active = well fitted inhibition curve with a large enough effect in the polarisation, with a control signal flat, not every such curve was filed as active; inconclusive = small, poorly fitted or top-dose-only effect, or effect the other way, or a change in a side signal; inactive = no such curve, though single readings can be large or run the other way; the % refers to the polarisation; note: potency is the fitted concentration of half-maximal effect; % is set by controls: 0 for no effect and ±100 for the full control effect
PKM2 act: qHTS Assay for Activators of Human Muscle isoform 2 Pyruvate Kinase. purified PKM2, Kinase-Glo ATP luminescence, activation; response scale: 0% is enzyme alone, no compound. AID 1631, 2009. Potency, µM (series often up to 57.5 µM), for inactives: at the highest dose activation, actives largely listed as activators. actives 0.34% (n = 260,000); note: potency is the fitted concentration of half-maximal effect; % is set by controls: 0 for no effect and ±100 for the full control effect; nearly all actives have a fitted effect of over 55% in size
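Purified hPK-M2 (>95% pure) converted ADP (0.1 mM final) to ATP with 0.5 mM PEP in 50 mM imidazole pH7.2, KCl, MgCl2, Tween 20, BSA; 1 h at room temperature. ATP detected by Kinase-Glo luminescence.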
a7 integrin act: qHTS for Activators of Integrin-Mediated Alleviation for Muscular Dystrophy; alpha7betagal myoblasts, beta-gal FDG fluorescence, 48 h; Potency, µM (titrated, usually from 38.3 µM), inactives show at the highest dose activation, most hits filed as activators; actives 0.064% (n = 350,000); AID 624291, 2012;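 note: potency is the fitted concentration of half-maximal effect; 100% = response of the positive control SU9516; nearly all actives have a fitted effect of over 60% in size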
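Alpha7betagal+/- myoblasts (passage 13) were plated 16-24 hr, then exposed to compounds (1:260 dilution of DMSO stock) for 48 hours at 37C. After MPER lysis, β-galactosidase reporter activity was read as FDG fluorescence (ex 480/em 540) after 30 minutes.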
IL-2 act: qHTS of IL-2 Activators; IL-2 activation reporter assay, cell-based qHTS; stimulated with anti-CD3/CD4/CD28 beads; in transgenic mouse T cells; activation, % (series mostly up to about 46 µM); actives 0.065% (n = 360,000); AID 652025, 2013; in the data active = activation above about 50%; inconclusive = mostly about 30% to 49%; note: 0% is about no effect
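Unstimulated transgenic mouse T cells, 750 per well, received compound and, after 60 minutes, anti-CD3/anti-CD4 bead plus anti-CD28 stimulation. EGFP and DsRed were quantified after 18 hours.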
ClpP mod: qHTS Assay for Activators of ClpP | purified B. subtilis ClpP, FRET peptide cleavage, 20 min | AID 651965, 2013 | actives 1.9% (n = 340,000) | Potency, µM (top dose mostly 57.5 µM), for the others: top-dose activity change, negative = active; active = well fitted falling curve with a large enough effect; inconclusive = small, poorly fitted or top-dose-only effect; inactive = no such curve, though single readings can be large or run the other way; note: potency is the fitted concentration of half-maximal effect; the source files actives as falling curves though it sought activators and does not explain the sign; nearly all actives have a fitted effect of over 65% in size
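FRET quenching reversal measured ClpP activation: 10 microg/mL B. subtilis ClpP at pH 8 with the FRET-FV decapeptide, read at 430 nm after 320 nm excitation. The 20-min minus 0-min signal was scaled between DMSO/no-enzyme wells and ADEP (5.8 microM final).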
* hit, by the source's call; [ ] = another dose, or the depositor's remark. Unless noted, calls come from the whole dose curve; as a rule, active = well fitted curve in the direction sought with a large enough effect; inconclusive = small, poorly fitted or top-dose-only effect, or another doubt; inactive = no such curve, though single readings can be large; an effect the other way counts as inactive or inconclusive.

For COc1cc(/C=C2\SC(=S)N(Nc3ccccc3)C2=O)ccc1O the results were USP2a block -1.0%, Pin1 inh inconclusive, PKM2 act -1.7%, a7 integrin act -8.9%, IL-2 act -0.2 and ClpP mod 28.2µM*.
For O=C(c1ccccc1)N1CCN(c2nc(-c3ccc(Br)cc3)cs2)CC1 the results were Pin1 inh 12.7%.
Screening COC(=O)CNc1nc(C2CC2)nc2c1nnn2Cc1ccccc1Cl returned USP2a block 1.4%, Pin1 inh -0.3%, PKM2 act 6.4%, a7 integrin act -6.5%[7.66 µM], IL-2 act -1.6 and ClpP mod -2.3%.
For CCOC(=O)N1CCN(C(=O)c2ccc3nc4ccc(Cl)cc4c(=O)n3c2)CC1 the results were USP2a block 0.2%, Pin1 inh -0.7%, PKM2 act -2.0%, a7 integrin act -22.5%, IL-2 act 0.3 and ClpP mod 14.1µM*.
Screening COc1cc2cc(CN(CCN3CCCC3)C(=O)Nc3ccc(F)cc3)c(=O)[nH]c2cc1OC returned USP2a block inconclusive, Pin1 inh inconclusive, PKM2 act -0.1%, a7 integrin act -14.2%, IL-2 act -1.9 and ClpP mod 14.1µM*.
Screening Cc1nn(CCCC(=O)Nc2cc(Oc3ccccc3)cc([N+](=O)[O-])c2)c(C)c1[N+](=O)[O-] returned USP2a block 2.7%, Pin1 inh -0.2%, PKM2 act -0.4%, a7 integrin act -21.9%, IL-2 act -1.0 and ClpP mod 25.1µM*.
`CSc1nc2nccc(-c3ccc(Oc4ccccc4)cc3)n2n1` gave USP2a block -0.6%, Pin1 inh 1.1%, PKM2 act -1.0%, a7 integrin act 6.5%, IL-2 act -0.2 and ClpP mod 28.2µM*.
For COC(=O)c1[nH]c2ccc(C)cc2c1NC(=O)CN1CCN(Cc2ccccc2)CC1 the results were USP2a block 1.3%, Pin1 inh 0.8%, PKM2 act -2.6%, a7 integrin act -13.7%, IL-2 act -0.4 and ClpP mod 14.1µM*.
Screening COc1ccc(-c2cc3nc(C)cc(N4CC(C)CC(C)C4)n3n2)cc1 (stereo not given) returned USP2a block -0.6%, Pin1 inh -3.8%, PKM2 act 2.6%, a7 integrin act 1.7%, IL-2 act -0.4 and ClpP mod 39.8µM*.
`COc1ccc2[nH]c(=O)c(CN(Cc3cccs3)C(=S)Nc3ccccc3)cc2c1` gave USP2a block 4.5% and PKM2 act 3.3%.
COc1ccc(/C=C2\SC(=S)N(CCCCCC(=O)Nc3cc(C)on3)C2=O)cc1OC was read as USP2a block 2.2%, Pin1 inh inconclusive, PKM2 act 1.3%, a7 integrin act 2.9%, IL-2 act 80.5* and ClpP mod -1.4%.
`Clc1ccccc1-c1nn2c(Cn3cnc4ccccc43)nnc2s1` gave USP2a block -8.4%, Pin1 inh 4.5%, PKM2 act 3.98µM*, a7 integrin act 0.6%, IL-2 act -0.3 and ClpP mod -0.6%.
Screening CCNc1nc(NCC)nc(OCCOC(=O)c2ccccc2)n1 returned USP2a block 1.9%, Pin1 inh -7.7%, PKM2 act 14.1µM*, a7 integrin act 0.0%[7.66 µM], IL-2 act -1.7 and ClpP mod -1.0%.
`COc1ccc2oc(C(=O)OCc3nnc(-c4ccccc4)o3)c(C)c2c1` gave USP2a block 0.3%, Pin1 inh 1.9%, a7 integrin act 31.1%, IL-2 act -3.8 and ClpP mod 25.1µM*.
For CCNc1cccc(S(=O)(=O)N2CCN(S(=O)(=O)c3ccc4c(c3)OCCO4)CC2)c1 the results were Pin1 inh -1.8%.
